Legend:
RUNX1 [1] = target: RUNX1 (UniProt Q01196); assay: RUNX1 binding intensity (PBM fluorescence), RUNX1 alone (arbitrary fluorescence units); higher = stronger binding; settings: RUNX1 concentration 2 nM; ETS1 concentration 0 nM
Method: (§1)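 Cooperative gcPBM on 36-bp genomic probes with neighbouring ETS1 and RUNX1 sites. Recombinant human RUNX1 (2 nM) was incubated alone or with ETS1 (25 nM) and detected with anti-RUNX1 antibody plus Alexa488 secondary. Values are medians over 4 replicate spots; the RUNX1+ETS1 data were normalised to the RUNX1-only data. The probes sit in constant array flanks that are not printed.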

ETS1 = target: T1, ETS1 (UniProt P14921); assay: ETS1 binding intensity (PBM fluorescence) in presence of RUNX1, normalised to ETS1-only experiment (arbitrary fluorescence units); higher = stronger binding; settings: ETS1 concentration 1 nM; RUNX1 concentration 25 nM
T1 sequence: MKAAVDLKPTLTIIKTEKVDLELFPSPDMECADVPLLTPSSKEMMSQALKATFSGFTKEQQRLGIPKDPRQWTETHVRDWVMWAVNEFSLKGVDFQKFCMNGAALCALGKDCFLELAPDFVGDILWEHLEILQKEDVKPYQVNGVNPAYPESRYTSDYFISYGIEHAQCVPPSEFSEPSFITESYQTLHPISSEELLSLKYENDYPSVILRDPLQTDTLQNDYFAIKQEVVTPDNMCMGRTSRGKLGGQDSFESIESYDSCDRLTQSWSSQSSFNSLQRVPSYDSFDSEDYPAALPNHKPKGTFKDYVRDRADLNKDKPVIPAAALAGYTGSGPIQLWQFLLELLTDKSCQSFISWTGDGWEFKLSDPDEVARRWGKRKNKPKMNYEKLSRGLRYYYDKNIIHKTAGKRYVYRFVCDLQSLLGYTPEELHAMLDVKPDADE

RUNX1 [2] = target: RUNX1 (UniProt Q01196); assay: RUNX1 binding intensity (PBM fluorescence) in presence of ETS1, normalised to RUNX1-only experiment (arbitrary fluorescence units); higher = stronger binding; settings: RUNX1 concentration 2 nM; ETS1 concentration 25 nM
Method: as §1
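For RUNX1 binding intensity (PBM fluorescence) in presence of ETS1, normalised to RUNX1-only experiment in this document: Full-length recombinant human ETS1 or RUNX1 bound to double-stranded 36-bp genomic probes on microarrays, detected by protein-specific primary antibody and Alexa488 secondary, spot fluorescence as median of four replicate spots.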
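For RUNX1 binding intensity (PBM fluorescence), RUNX1 alone in this document: Full-length recombinant human RUNX1 bound to double-stranded 36-bp genomic probes on a high-density microarray, scored as Alexa488 fluorescence per spot via anti-RUNX1 antibody, median of four replicate spots.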

Chain of RUNX1 (Q01196 whole entry): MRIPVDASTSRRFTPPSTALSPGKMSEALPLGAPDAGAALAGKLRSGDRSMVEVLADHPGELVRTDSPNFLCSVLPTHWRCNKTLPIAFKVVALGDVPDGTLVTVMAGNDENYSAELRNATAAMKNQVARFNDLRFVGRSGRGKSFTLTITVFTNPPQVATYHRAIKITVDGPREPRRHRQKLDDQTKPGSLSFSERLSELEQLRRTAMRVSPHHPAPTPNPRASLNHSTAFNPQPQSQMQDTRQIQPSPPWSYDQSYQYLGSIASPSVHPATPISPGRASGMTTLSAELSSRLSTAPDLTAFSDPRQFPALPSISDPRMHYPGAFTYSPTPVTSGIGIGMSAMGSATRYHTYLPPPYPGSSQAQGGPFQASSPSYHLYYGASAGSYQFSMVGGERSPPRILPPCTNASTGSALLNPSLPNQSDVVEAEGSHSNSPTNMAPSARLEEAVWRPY

Sequence	RUNX1 binding intensity (RUNX1 [1])	ETS1 binding intensity (ETS1)	RUNX1 binding intensity (RUNX1 [2])
CACTTCCCGTGGGAGGATCTTGGGCTGCGGCTAGGG	803	802	1850
TTCTGCTACATCCTGCCCACTCCCTGTGGCTTCCAC	1380	1060	3270
CCCGCTACACAAGGCGGATGTGGTACCCTCACTTGT	891	6380	1530
ACTCCAGAGGAAGTGGCAAGACGAGCGCGGTAACGG	728	1560	1330
AGCTAAACCCAGTTCCGGTGCTGTGGGGAGCTCAGA	741	908	1990
AGGGAGCCCTCCATTTCCTGCCCACATTTGTCACCT	1240	2060	2260
CACCTCAGCTTCCTGTGTAGCTGGGACCACAGGCAT	827	888	1560
TCTAACGCTGAAGGAGGATGTGGTTTCCTATTGGAC	880	11500	2110
GGCAGCAAGAAAGGAAATAGTGTGGTTGGGTGGAGA	846	1640	1010
AGACCCGGAAATGGTGGGTGTTTCTTGCAACCACGG	668	2290	1240
AACCTCCGACTTCCGGCCGCGCAGCGGTGGGCTGAG	678	4280	1970
CCTCGCCCCCTTCCGCACCCACCCCACCGCGCTCCG	2040	786	2360
GGTTCATTTCCTTTTCCTCCTTGTGGTATAAAAGAG	1210	985	2890
GTCCTCCACTATTGTTTCCGGCCGCAGCAGAGGCGG	1070	2090	2170
AGGCCCCGCCCCTTCCGCCCACAGAGCCCGCCACTT	1100	1000	1730
GGGCATGGTGGCTTCCGACCGCGGGGACCCCGAGAG	738		956
CCATTCTTCCGGTGGAGATGGCTGCGGCCGTGGCGG	714	588	2240
CGCCGGCTCCCGGATGTTGTGGGGATCAGCGCCCGC	771	3760	1260
AGCAGGAAGTATGTTGAAAGTCATAACCACAGCAAA	776	3050	1020
ACAGATAGTGATATCCTGTGGTCAATTCCCTCCCCT	1030	951	2280
AGCGGCCGAAGGAAGTGACGTTTGCGGCAGTAAGGC	1130	1450	1300
CTTTGCAGGAAGCTGGGGTTCACCCACAGCCTTGTT	729	857	878
TGGGGAGCAGGAAGCTGGGGGCGGTTGTGGAGGGAC	723	1600	867

Sequence	RUNX1 binding intensity (RUNX1 [1])	ETS1 binding intensity (ETS1)	RUNX1 binding intensity (RUNX1 [2])
CGAGGGAGCCGGAAAGATGGTGGTTACCAGATCTGC	766	992	926
GTGAGAGGAAGTGGGCGCTGGTTTAATGTGGTCAGC	834	5410	2360
GCCCTGACCCACATCCTGCCGCAGCCTGCTTGTCCT	1520	1350	7030
CGACTTCCGTCCCTGGGTGGGATCGAACCACCAACC	1100	540	2780
GCCCGCGGCTCCGGAAGCGGCTGCGGCCCCGACCGG	678	3860	1040
TGGCTGCCACTGAGAGGATGTGGTGACAGAGGTGGG	693	4350	886
GTTTCCACTTCCTGCTGTGCAGCAGTACCACCAAGA	992	1030	2800
GGCTTCCGCCTGCCGAGCGGCCCCGGACCGCAGGCC	830	768	1980
TTAACCAGACATTTCCTGTGGTCTAAGGTGACCCCA	1020	1090	2710
ACAGGAAATGACATCAGAATCTCCAAACCACAACCA	1390	5020	2110
TCTGATGTGCCTTCTTCCTGACCACAGCAACTACTA	1250	511	1270
AGAGCCACATCCCGCGCAGAGGACCGCGGCGACCGG	764		927
TTTTCTTTCCTAGGAAGTGGTTGCTGGGTTCTGAGG	831	721	872
TCCGGAAATAGATAATATCTAGTTAAACCTCAAAAT	786	2850	965
ATGGCGAAGCAGGATGCCCTCAACCCACATACGGCA	1010	927	1000
CTGCCCACCGGAAACGATGGCGCGAGGCCGCAGAGC	728	7790	1660
CTCACAACTCGCGTCCGGCGGAGACCACAATTCCCG	863	530	1230
TGCACCCGCCACTTCCGCATCGAACCGCCGCTTCAA	1030	1140	3470
CTCACCCCTGGAGGATGTGGGTTTCCAGGCTGACAG	849	2130	1190
GAAGAGAAAGGAAACGGCTCGCGGTTTCTGGGGTTC	738	3150	1280
GAGGAAGAGTCTTCCTGTAACCACTAGAGGGCGCTG	705	663	960
ATTCCTAGAGAGGAAATGCGGGCTCAGGGTGTCGGC	754	1560	897
AAAGCAAACAGGAAGTGCTGTGGTAACAAGGCCCCA	728	14500	1820

— the supplement of paper PMC10681739
